Where “and” joins values, the source holds several entries; their conditions need not be identical. Equal entries are not always repeated. The whole screen tested about 260,000 compounds, of which about 1,500 (0.58%) were called active. Roughly 5% stayed inconclusive and do not appear here.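 The calls were made as follows: active = inhibition above a set limit at one or more doses, reproduced on every date tested; inconclusive = results disagree between test dates, or hit never tested in dose response; inactive = the rest.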 The list is a sample of the results. Measured potencies and affinities stand elsewhere.
target: Virion infectivity factor (Human immunodeficiency virus type 1 group M subtype B (isolate BH10)) + Virion infectivity factor (Human immunodeficiency virus type 1 group M subtype B (isolate BRU/LAI)) + Virion infectivity factor (Human immunodeficiency virus type 1 group M subtype B (isolate PCV12)) + Virion infectivity factor (Human immunodeficiency virus type 1 group M subtype B (isolate HXB2)) + DNA dC->dU-editing enzyme APOBEC-3G (Homo sapiens) (UniProt P69720+P69721+P69722+P69723+Q9HC16); assay: HIV-1 Vif–A3G interaction blockers – biochemical, TR-FRET, GST-Vif 1-94, biotin-A3G peptide, dose response retest, primary screen (AID 1117319); conditions: TR-FRET GST-Vif / biotin-A3G peptide binding; active compounds read high;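 also: Vif residues 1-94 fused to GST binding biotinylated APOBEC3G peptide 110-148; 0% = full assay without inhibitor and 100% = GST in place of GST-Vif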

inhibition, inactive:
C=CCn1c(O)c(C(CC)=NCCN2CCOCC2)c(=O)[nH]c1=O 65.5%
CCCCn1c(O)c(C(CC)=Nc2ccc3c(c2)CCC3)c(=O)[nH]c1=O 7.31%
COc1ccccc1NC(=O)Cn1cnc2sc(C(=O)Nc3ccc(OC)c(OC)c3)c(C)c2c1=O 0.19%
COc1ccc(S(=O)(=O)N2CCCCCC2)cc1C(=O)N(C)Cc1ccc(F)cc1 4.27%
CCN(CC)S(=O)(=O)c1cccc2cc(C(=O)O)c(O)cc12 -3.16%
C=CCNS(=O)(=O)c1cccc2cc(C(=O)O)c(O)cc12 -0.91%
Cc1ccc(N2C(=O)N(c3ccc(C)cc3)C3CS(=O)(=O)CC32)cc1 (stereo not given) -8.71%
C=CCn1c(COc2ccc(F)cc2)nnc1SCC(=O)N1CC(=O)Nc2ccccc21 3.87%
CCOC(=O)c1cc(C)n(Cc2ccccc2)c1C 24.3%
CCOC(=O)c1c(C=O)c(C)n(Cc2ccccc2)c1C 4.84%
Fc1ccc(CNc2nc(-c3ccco3)cc(C(F)(F)F)n2)cc1 9.71%
FC(F)(F)c1cc(-c2ccccc2)nc(NCc2cccnc2)n1 -5.26%
FC(F)(F)c1cc(-c2ccco2)nc(NCc2ccccc2)n1 15.6%
FC(F)(F)c1cc(-c2ccco2)nc(NCc2ccc(Cl)cc2)n1 3.96%
COc1ccc(/C=N/NC(=O)c2cccc([N+](=O)[O-])c2)cc1OS(=O)(=O)c1ccccc1 2.68%
COc1ccc(NC(c2ccccc2)c2ccncc2)cc1 (stereo not given) 7.39%
CCC(C)(C)NC(=O)C(c1ccc(C)cc1)N(CCN1CCOCC1)C(=O)CNC(=O)c1cccs1 (stereo not given) 2.09%
Cc1c(NC(=O)Cc2noc3ccccc23)cccc1[N+](=O)[O-] -3.42%
CCN(CCCNC(=O)CN(C)S(=O)(=O)c1cccc2nsnc12)c1ccccc1 20.3%
Cc1ccsc1/C=N/n1cnnc1 -12.8%
CC(=O)c1ccc(-c2cccs2)s1 2.24%
O=Cc1ccc(-c2cccs2)s1 -3.47%
CCCCC(=O)N/N=C/c1sccc1C -0.53%
CCOC(=O)c1[nH]c(C)c(C(=O)N(CC)CC)c1C 4.43%
CC(=O)NS(=O)(=O)c1ccc(NC(=O)c2ccc(-n3nc(C)cc3C)cc2)cc1 0.12%
CCOC(=O)C1CCN(C(=O)COC(=O)c2cc(-c3cccs3)nn2-c2ccccc2)CC1 -3.24%
O=C(O)CCN1/C(=C/C=Nc2ccccc2)Oc2ccccc21 20.6%
COc1ccc(NC2CS(=O)(=O)CC2NCc2ccccc2)cc1 (stereo not given) -0.42%
O=S1(=O)CC(O)C(NCc2ccco2)C1 (stereo not given) 11.1%
COc1ccc(C2c3c(oc4ccccc4c3=O)C(=O)N2c2ccccn2)cc1OC (stereo not given) -8.31%
COC(=O)c1cc(O)c(O)c(O)c1 16.7%
COC1OC(COC(=O)c2ccccc2)C(OC(=O)c2ccccc2)C1OC(=O)c1ccccc1 (stereo not given) 3.23%
O=C1c2ccccc2C(=O)N1CCc1csc(-c2ccccc2)n1 0.09%
O=C(O)CC(c1ccccc1)c1ccccc1 0.95%
O=C(O)CC(Cn1[nH]nnc1=S)c1ccccc1 (stereo not given) -2.23%
Cc1cccc(N=CC=C2OC(C)(C)C(C)(C)O2)c1 -6.65%
Cc1ccc(NC(=O)CNC(=O)c2ccc(C(C)(C)C)cc2)cc1S(=O)(=O)N1CCOCC1 0.79%
CCO[C@H]1OC(C(=O)N2CCN(Cc3ccc4c(c3)OCO4)CC2)=C[C@@H](c2cn(C(C)=O)c3ccccc23)[C@@H]1CCCO -9.76%
O=C(CN1C(=O)NC2(CCCCC2)C1=O)NCc1ccc2c(c1)OCO2 -8.65%
O=C(CN1C(=O)NC2(CCCCCC2)C1=O)NCc1cccs1 -5.46%
CC1CCC2(CC1)NC(=O)N(CC(=O)NCc1cccs1)C2=O (stereo not given) -3.91%
CC1CCC2(CC1)NC(=O)N(CC(=O)NCc1ccc3c(c1)OCO3)C2=O (stereo not given) -3.28%
O=C(c1nc2ccccn2c1CNCCCn1cccn1)N1CCCC1 23.8%
C/C(=N\NC(=O)Cn1ccc(C(F)(F)F)n1)c1ccc2c(c1)OCO2 -1.38%
CCN(CC)CCOC(=O)c1ccc(NC(=O)c2cccc(C)c2[N+](=O)[O-])cc1 2.15%
COc1ccc(CNC(=O)C(c2ccncc2)N(C(=O)Cc2cccs2)c2cccnc2)cc1 (stereo not given) 2.85%
COc1ccc(NC(=O)C[C@H]2C(=O)N(Cc3cccnc3)C[C@@H]2Cc2ccccc2)cc1 -1.58%
CCCNC(=O)Cc1ncn[nH]1 -3.15%
O=C(NCCc1ccccc1)c1ncn[nH]1 28.1%
O=C(CCN1C(=O)c2ccccc2C1=O)CN1CCOCC1 -9.57%
O=C(NC1CCCC1)C(c1ccc(Cl)cc1)N1CCc2ccccc21 (stereo not given) 2.15%
CCc1ccc(CN(Cc2cccnc2)C(=O)/C=C/c2ccc(OC)cc2)cc1 -6.21%
CC(C)(C)c1ccc(C(=O)N2CCN(c3ncccn3)CC2)cc1 -3.51%
CCN1C(=O)/C(=C/N2CCc3ccccc32)SC1=S 2.5%
c1ccc2c(c1)CCN2CCN1CCc2ccccc21 -3.68%
O=C(C#Cc1ccccc1)c1ccccc1 -8.84%
COc1ccc(Cl)cc1N(CC(=O)Nc1cccc(SC)c1)S(C)(=O)=O 4.16%
CCN1C(=O)/C(=C/N(C)c2ccccc2)OC1=S 0.98%
CC(C)(C)c1ccc(OCCC(=O)Nc2cccc(S(=O)(=O)NC3=NCCCCC3)c2)cc1 -0.89%
COc1ccc(Nc2nc(C(=O)NCc3ccco3)cs2)cc1 -1.71%
O=C(NCc1ccco1)c1csc(Nc2ccccc2Cl)n1 -7.13%
O=C(CNC(=O)c1ccccc1F)OCCOc1cccc(Cl)c1 3.91%
Cc1ccc(CCNC(=O)C2CC(c3ccccc3C(F)(F)F)=NO2)cc1 (stereo not given) -3.19%
Cc1cccc(N2C(=O)c3ccc(Br)cc3C2=O)n1 1.11%
NC1=C(Br)C(=O)c2ncccc2C1=O 0.39%
COc1ccc(-c2c(C#N)cnc(C)c2C)c(O)c1OC -2.84%
COc1ccc(-c2c(N)cnc(C(=O)O)c2C)c(OCc2ccccc2)c1OC 2.47%
COc1ccc(C2=C(N)c3ccccc3C2=O)cc1 29%
COc1ccc(N)c2c1C(=O)c1ccccc1C2=O -29.2%
COc1ccc(CC(=O)Nc2ccc(C(N)=O)cc2)cc1 15.2%
CCOc1ccc(N2C(=O)CC(N(Cc3ccco3)C(=O)CC)C2=O)cc1 (stereo not given) 0.31%
Cc1c(N/C(=N/S(=O)(=O)c2ccc(F)cc2)c2ccccc2)c(=O)n(-c2ccccc2)n1C 0.73%
Cc1sc2nc(CSC(C)C(=O)NC3(C#N)CCCCC3)[nH]c(=O)c2c1C (stereo not given) 9.91%
C[C@]12C=CC(=O)C=C1CCC1C2CC[C@@]2(C)C1CCC21OCCO1 (stereo not given in full) -4.95%
C=C(C)COc1ccc2c(CC)cc(=O)oc2c1C -15.7%
O=C(CCCN1C(=O)/C(=C\c2ccccc2)SC1=S)Nc1ccc(O)cc1 7.93%
O=C(CCCN1C(=O)/C(=C\c2cccs2)SC1=S)Nc1ccccc1O 3.84%
O=C(CCN1C(=O)/C(=C/c2ccco2)SC1=S)Nc1ccc(O)cc1C(=O)O 20.3%
COc1ccc(/C=C2/SC(=S)N(CCCC(=O)Nc3cccc(O)c3)C2=O)cc1 4.43%
CCN1C=C(Cc2ccccc2C)C2=C(C1)C(c1ccccc1C)C(C#N)=C(N)O2 (stereo not given) 3.15%
O=C(CCC(=O)Nc1ccccc1Cl)NNC(=O)Nc1cccc([N+](=O)[O-])c1 -2.42%
c1ccc(N2CCN(c3cnccn3)CC2)nc1 -2.48%
c1ccc(N2CCN(c3ncccn3)CC2)cc1 2.21%
Cc1ccc(Sc2ncccc2C(=O)O)cc1 1.95%
O=C(NCC(c1ccco1)N1CCCC1)c1cn(-c2ccccc2)nc1-c1ccc(F)cc1 (stereo not given) -3.8%
C[C@H](NS(=O)(=O)c1ccccc1)C(=O)N1CCN(C(c2ccccc2)c2ccccc2)CC1 0.88%
COc1ccc(OC)c(NS(=O)(=O)c2ccc(Br)s2)c1 2.77%
Oc1cccc2ccc(N3CCOCC3)nc12 -8.55%
CC(C)(C)C(=O)Oc1cc(N)n(S(=O)(=O)c2ccccc2)n1 -2.72% and -3.77%
COc1ccc(CN(C(=O)c2cccs2)c2ccccc2C(=O)O)cc1 -12.9%
O=C1OCCC1Sc1ncnc2sc3c(c12)CCC3 (stereo not given) 21.7%
CN(Cc1ccccc1)C(=O)COC(=O)C1CCN(S(=O)(=O)c2ccc3c(c2)OCCO3)CC1 -5.03%
Cc1ccc(C)c(/C(O)=C2\C(=O)C(=O)N(CCCN3CCOCC3)C2c2cccnc2)c1 (stereo not given) -1.34%
COC(=O)c1[nH]c(C)c(/C(O)=C2\C(=O)C(=O)N(CCN3CCOCC3)C2c2ccco2)c1C (stereo not given) 10.8%
CC(CCc1ccccc1)NC(=O)c1nnc(Cc2ccc(Cl)cc2)o1 (stereo not given) -1.14%

From PubChem BioAssay AID1117319 (Southern Research Institute, 2015)
